High-throughput results from PubChem.
Tau FP inhib: qHTS for Inhibitors of Tau Fibril Formation, Fluorescence Polarization; Microtubule-associated protein tau (Homo sapiens), P10636; K18 P301L tau heparin fibrillization, Alexa594 FP, 6 h; Potency, µM (titrated, usually from 57.7 µM), usual class: inhibitors; actives 0.39% (n = 280,000); also: nearly all actives have a fitted effect of over 55% in size
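K18 P301L tau (15 uM unlabeled/0.24 uM Alexa 594-labeled, final) + compound + heparin 20 uM final; 100 mM NaOAc pH 7; 6 hr 37 C; ThT 30 uM final added, 1 hr RT; FP ex 555/em 632 nm.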
Tau ThT inhib: qHTS for Inhibitors of Tau Fibril Formation, Thioflavin T Binding. recombinant tau K18 P301L, heparin-induced fibrillization, ThT fluorescence. Potency, µM (highest dose often 57.4 µM), actives largely listed as inhibitors. actives 2.1% (n = 270,000); also: nearly all actives have a fitted effect of over 55% in size
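Aggregation was driven by heparin (20 uM final) acting on recombinant tau […] bearing P301L in 100 mM sodium acetate pH 7; fibrils were detected with Thioflavin T.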
VP16 counter: VP16 counterscreen qHTS for inhibitors of ROR gamma transcriptional activity; Potency, µM (titrated, usually from 53.6 µM), usual class: inhibitors; actives 3.5% (n = 310,000); Drosophila S2 Gal4-VP16 UAS-luciferase, luminescence, 20 h; AID 2546, 2010;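 also: Gal4-VP16 expression switched on by copper sulfate through the metallothionein promoter; nearly all actives have a fitted effect of over 50% in size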
Tau fluor cs: Counterscreen qHTS for Inhibitors of Tau Fibril Formation, Fluorescence Polarization; Potency, µM (doses to about 57.7 µM); actives 0.93% (n = 280,000); AID 1463, 2008; tau K18 P301L Alexa594 fluorescence, heparin fibrillization; also: nearly all actives have a fitted effect of over 55% in size
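Human tau K18 P301L (15 uM unlabeled, 0.24 uM Alexa 594-labeled) in 100 mM sodium acetate pH 7 with 20 uM heparin, 6 hr at 37 C. ThT 30 uM added, 1 hr ambient; Alexa 594 FP and total fluorescence read at 555/632 nm.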
RORg inh: qHTS for inhibitors of ROR gamma transcriptional activity. AID 2551, 2010. actives 5.4% (n = 310,000). Potency, µM (titrated, usually from 53.6 µM), actives largely listed as inhibitors. Drosophila S2 Gal4-RORgamma UAS-luciferase reporter, 20 h; also: nearly all actives have a fitted effect of over 60% in size
Target sequence (P51450 whole entry, looked up, the tested form may be a part): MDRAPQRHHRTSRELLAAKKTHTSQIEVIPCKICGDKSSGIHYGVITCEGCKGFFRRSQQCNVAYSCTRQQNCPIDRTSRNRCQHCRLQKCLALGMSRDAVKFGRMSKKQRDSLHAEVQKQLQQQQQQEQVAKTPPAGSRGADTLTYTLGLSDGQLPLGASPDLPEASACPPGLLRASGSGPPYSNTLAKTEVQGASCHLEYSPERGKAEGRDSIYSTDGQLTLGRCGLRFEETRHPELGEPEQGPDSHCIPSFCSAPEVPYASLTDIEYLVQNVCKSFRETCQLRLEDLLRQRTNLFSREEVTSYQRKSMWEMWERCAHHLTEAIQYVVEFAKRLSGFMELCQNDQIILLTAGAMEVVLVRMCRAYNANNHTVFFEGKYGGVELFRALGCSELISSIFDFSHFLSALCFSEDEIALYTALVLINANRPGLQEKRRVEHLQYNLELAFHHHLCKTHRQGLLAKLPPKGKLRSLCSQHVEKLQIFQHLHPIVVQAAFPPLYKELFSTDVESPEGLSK
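Read-out: Photinus luciferase luminescence; inhibitors lower reporter signal. Insect Schneider cells with Gal4-ROR gamma fusion under metallothionein promoter, UAS reporter; 700 uM final copper sulfate induction, 20 hr, ambient temperature.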
Large screens that a line does not name were inactive; [ ] = remark or other dose. Sampled rows, rich in hits. Any-hit rate of the full collection: about 7.3%. Calls follow the shape of the dose curve; as a rule, active = well fitted curve in the direction sought with a large enough effect; inconclusive = small, poorly fitted or top-dose-only effect, or another doubt; inactive = no such curve, though single readings can be large; an effect the other way counts as inactive or inconclusive.

S=c1[nH]nc(-c2cc(-c3ccco3)[nH]n2)n1-c1ccccc1	RORg inh 12.6µM
O=C(Cn1ncc2c3ccccc3n(Cc3ccc(Cl)cc3)c2c1=O)NC1CCCCCC1	none (no result: VP16 counter, RORg inh)
COc1cccc(-c2nnc(NC(=O)c3ccc(S(=O)(=O)N4CCOCC4)cc3)o2)c1	VP16 counter 0.891µM, RORg inh 0.501µM
CSCCC(NS(=O)(=O)c1ccc2c(c1)oc(=O)n2C)C(=O)NCc1ccc(F)cc1 (centres undefined)	none (no result: VP16 counter, RORg inh)
COCCCNC(=S)N/N=C/c1ccc(N(C)C)cc1Cl	Tau ThT inhib inconclusive, VP16 counter 12.6µM, RORg inh 2.24µM
C=CCOc1ccc(CN(C)Cc2nc3cc(C(F)(F)F)ccc3c(=O)[nH]2)cc1	VP16 counter inconclusive, RORg inh 7.1µM
COc1ccccc1N1CCN(c2cc(C)nc3c(-c4ccc(Cl)cc4)c(C)nn23)CC1	none (no result: VP16 counter, RORg inh)
O=C(Oc1ccccc1)N1CCC2(CC1)CCN(c1ccncc1)CC2	none (no result: Tau FP inhib, Tau ThT inhib, Tau fluor cs)
C=CCNC(=S)NNc1nc(Nc2ccccc2)nc(N2CCCCC2)n1	VP16 counter inconclusive, RORg inh 4µM
COc1ccc(C(=O)Nc2sc(C(=O)N(C)C)c(C)c2C#N)cc1[N+](=O)[O-]	VP16 counter 16µM, RORg inh inconclusive
O=C(O)c1ccc(NS(=O)(=O)c2cccc(C(=O)Nc3ccc([N+](=O)[O-])cc3)c2)cc1	none (no result: Tau FP inhib, Tau ThT inhib, Tau fluor cs)
N#C/C(=C\c1cc(O)c(O)c(O)c1)C(N)=O	Tau ThT inhib inconclusive
Cn1cc([N+](=O)[O-])c(C(=O)Nc2nc(-c3ccc(Cl)cc3)cs2)n1	Tau ThT inhib inconclusive, Tau fluor cs 13µM[quencher]
CCOC(=O)C1=C(C)Nc2ccc(C)cc2S1	Tau ThT inhib 15.8µM, Tau fluor cs inconclusive
O=[N+]([O-])c1cccc(S(=O)(=O)NCCc2ccccc2)c1	RORg inh inconclusive (no result: Tau FP inhib, Tau ThT inhib, Tau fluor cs)
O=c1c(-c2ccc(F)cc2)nc2cnc(N3CCNCC3)nc2n1Cc1ccc(F)cc1	VP16 counter inconclusive, RORg inh 14µM (no result: Tau FP inhib, Tau ThT inhib, Tau fluor cs)
Cc1ccn2c(NC3CCCC3)c(-c3cccs3)nc2c1	Tau ThT inhib inconclusive, RORg inh 10µM
CC(/C=C/c1ccc2c(c1)OCO2)=N\NC(=O)c1ccccc1	Tau ThT inhib inconclusive, VP16 counter 16µM, RORg inh 5.6µM
O=C(Nc1ccc(OC(F)(F)F)cc1)C(Cc1ccccc1)NS(=O)(=O)c1cccc2nsnc12 (centres undefined)	Tau FP inhib 16µM, Tau fluor cs inconclusive (no result: VP16 counter, RORg inh)
COc1cccc(/C=N/Nc2nc3ccccc3n3cnnc23)c1O	Tau ThT inhib inconclusive, VP16 counter inconclusive, RORg inh inconclusive
COc1ccc(C(=O)NNC(=S)NC(=O)c2cc(-c3ccccc3)nc3ccccc23)cc1	Tau ThT inhib inconclusive, VP16 counter inconclusive, RORg inh 10µM
CC(=O)Oc1cc2c(cc1Cl)C(c1cccs1)CC1(CC(C)(C)NC(=S)N1)O2 (centres undefined)	VP16 counter inconclusive, RORg inh 10µM
COc1ccc(-n2nnnc2S(=O)(=O)CC(=O)N2CCCCC2)cc1	Tau ThT inhib inconclusive, VP16 counter 4.5µM, RORg inh 2.8µM
N#CC1=C(S)N(c2ccccc2)C(c2ccc(-c3ccc(Cl)c(Cl)c3)o2)NC1=O (centres undefined)	Tau FP inhib 25µM, Tau ThT inhib 16µM, VP16 counter inconclusive, RORg inh 10µM
Cn1cc(/C=N\NC(=O)c2cccs2)c2ccccc21	Tau ThT inhib inconclusive, VP16 counter inconclusive, Tau fluor cs inconclusive, RORg inh 8.9µM
COc1ccc(CC(=O)NCc2csc(-c3cccs3)n2)cc1OC	none
CC(Oc1cc2oc(=O)c3c(c2cc1Cl)CCC3)C(=O)NCCN1CCOCC1 (centres undefined)	none (no result: Tau FP inhib, Tau ThT inhib, Tau fluor cs)
O=C(O)c1cccc([N+](=O)[O-])c1	none (no result: Tau FP inhib, Tau ThT inhib, Tau fluor cs)
COC(=O)C1=C[C@@H](C(=O)OC)[C@@H]2C3=C(C(=O)[C@@]2(C)NC(=O)c2ccccc2)[C@H](C)[C@@H]2C(=O)N(c4ccccc4)C(=O)[C@@H]2[C@@H]3C1	none (no result: Tau FP inhib, Tau ThT inhib, Tau fluor cs)
S=c1[nH]nc(-c2ccco2)n1-c1ccccc1Cl	VP16 counter 17.8µM, RORg inh 6.31µM
O=C(CCl)N1N=C(c2ccco2)CC1c1ccco1 (centres undefined)	VP16 counter inconclusive, RORg inh 10µM (no result: Tau FP inhib, Tau ThT inhib, Tau fluor cs)
CN1CCc2c(sc3c2C(=O)NC(c2ccco2)N3)C1 (centres undefined)	Tau FP inhib inconclusive, Tau ThT inhib inconclusive
O=C(O)c1ccc(/C=N\Nc2ccc(S(=O)(=O)N3CCOCC3)cc2[N+](=O)[O-])cc1	Tau ThT inhib inconclusive
Cc1cc2[nH]c(=O)c(=O)[nH]c2cc1S(=O)(=O)Nc1cccc(F)c1	none (no result: Tau FP inhib, Tau ThT inhib, Tau fluor cs)
